Experiments:
Experiment in all cases: DAPPL (digital affinity profiling via proximity ligation, sequencing); 10 mM Tris-HCl pH 7.5, 50 mM NaCl, 1 mM DTT, 4% glycerol, room temperature, 30 min; GST-TFs on glutathione beads, 16-mer random dsDNA library, 0.1% formaldehyde crosslink after washing; high values mean tight binding
Conditions in all cases: protein: recombinant; tags: N-terminal GST; dsDNA, one strand shown
[1] = target: T1, FLI1 (Homo sapiens, UniProt Q01543 1-452)
T1 sequence: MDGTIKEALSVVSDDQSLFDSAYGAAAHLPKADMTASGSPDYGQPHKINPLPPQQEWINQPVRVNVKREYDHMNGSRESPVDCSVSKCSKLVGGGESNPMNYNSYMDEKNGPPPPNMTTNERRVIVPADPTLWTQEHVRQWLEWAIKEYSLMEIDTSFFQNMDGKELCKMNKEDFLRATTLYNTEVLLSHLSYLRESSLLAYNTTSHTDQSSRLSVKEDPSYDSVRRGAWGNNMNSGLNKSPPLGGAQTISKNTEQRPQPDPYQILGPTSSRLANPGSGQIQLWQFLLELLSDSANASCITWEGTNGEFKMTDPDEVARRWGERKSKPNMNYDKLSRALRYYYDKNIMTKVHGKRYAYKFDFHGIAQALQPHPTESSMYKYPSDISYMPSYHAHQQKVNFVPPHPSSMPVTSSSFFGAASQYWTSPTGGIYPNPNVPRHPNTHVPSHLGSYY
How it was run: (§1)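 GST fusions of human transcription factors were expressed in yeast and captured with glutathione beads. Once given DNA barcodes and pooled alongside a tag-only sample, they were incubated for 30 min at room temperature with 200 nmole of a random double-stranded 16-mer DNA library in Tris/NaCl/DTT/glycerol buffer, then washed, crosslinked (0.1% formaldehyde), proximity-ligated, PCR-amplified and sequenced on an Illumina NextSeq500. The binding signal of each hexamer is its read frequency for a factor divided by its frequency for the tag-only sample.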

[2] = target: T2, ELK1 (Homo sapiens, UniProt P19419 1-428)
T2 sequence: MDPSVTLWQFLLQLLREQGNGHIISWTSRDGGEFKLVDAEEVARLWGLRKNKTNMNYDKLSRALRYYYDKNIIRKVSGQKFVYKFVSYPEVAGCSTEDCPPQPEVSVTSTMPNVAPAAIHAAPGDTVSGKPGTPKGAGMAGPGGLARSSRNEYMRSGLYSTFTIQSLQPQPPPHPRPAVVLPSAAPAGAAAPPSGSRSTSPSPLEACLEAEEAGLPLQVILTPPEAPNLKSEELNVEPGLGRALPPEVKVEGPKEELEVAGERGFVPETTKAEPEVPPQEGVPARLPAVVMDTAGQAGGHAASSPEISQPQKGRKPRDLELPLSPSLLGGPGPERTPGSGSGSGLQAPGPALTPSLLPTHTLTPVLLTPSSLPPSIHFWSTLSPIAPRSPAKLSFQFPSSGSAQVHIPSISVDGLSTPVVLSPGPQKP
How it was run: as §1

[3] = target: T3, GABPA (Homo sapiens, UniProt Q06546 1-454)
T3 sequence: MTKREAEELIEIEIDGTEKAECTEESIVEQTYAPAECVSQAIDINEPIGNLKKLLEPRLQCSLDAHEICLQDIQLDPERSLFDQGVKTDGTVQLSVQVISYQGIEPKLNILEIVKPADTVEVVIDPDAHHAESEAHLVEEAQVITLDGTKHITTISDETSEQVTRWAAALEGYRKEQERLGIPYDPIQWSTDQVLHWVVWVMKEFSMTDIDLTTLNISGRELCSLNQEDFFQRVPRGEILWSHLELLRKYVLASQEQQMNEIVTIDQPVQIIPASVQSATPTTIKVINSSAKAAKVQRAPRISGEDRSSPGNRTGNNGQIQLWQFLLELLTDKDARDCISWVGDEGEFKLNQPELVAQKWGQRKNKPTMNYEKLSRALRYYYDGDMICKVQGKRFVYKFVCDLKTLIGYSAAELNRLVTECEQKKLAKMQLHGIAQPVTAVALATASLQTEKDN
How it was run: as §1

[4] = target: T4, ERG (Homo sapiens, UniProt P11308 1-479)
T4 sequence: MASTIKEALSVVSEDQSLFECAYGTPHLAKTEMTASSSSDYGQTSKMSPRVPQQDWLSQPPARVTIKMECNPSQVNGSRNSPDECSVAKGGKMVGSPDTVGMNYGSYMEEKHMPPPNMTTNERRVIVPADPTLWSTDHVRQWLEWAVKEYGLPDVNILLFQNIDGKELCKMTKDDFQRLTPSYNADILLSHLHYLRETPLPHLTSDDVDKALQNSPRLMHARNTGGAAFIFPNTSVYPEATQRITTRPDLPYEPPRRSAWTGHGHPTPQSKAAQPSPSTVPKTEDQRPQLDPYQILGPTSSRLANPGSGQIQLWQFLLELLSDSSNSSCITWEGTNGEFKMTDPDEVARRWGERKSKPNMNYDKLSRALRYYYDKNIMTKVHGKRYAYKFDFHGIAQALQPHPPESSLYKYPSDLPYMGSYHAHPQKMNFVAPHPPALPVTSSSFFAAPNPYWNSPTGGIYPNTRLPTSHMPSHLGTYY
How it was run: as §1

[5] = target: ELF1 (Homo sapiens, UniProt P32519 1-619)
ELF1, sequence (P32519 whole entry): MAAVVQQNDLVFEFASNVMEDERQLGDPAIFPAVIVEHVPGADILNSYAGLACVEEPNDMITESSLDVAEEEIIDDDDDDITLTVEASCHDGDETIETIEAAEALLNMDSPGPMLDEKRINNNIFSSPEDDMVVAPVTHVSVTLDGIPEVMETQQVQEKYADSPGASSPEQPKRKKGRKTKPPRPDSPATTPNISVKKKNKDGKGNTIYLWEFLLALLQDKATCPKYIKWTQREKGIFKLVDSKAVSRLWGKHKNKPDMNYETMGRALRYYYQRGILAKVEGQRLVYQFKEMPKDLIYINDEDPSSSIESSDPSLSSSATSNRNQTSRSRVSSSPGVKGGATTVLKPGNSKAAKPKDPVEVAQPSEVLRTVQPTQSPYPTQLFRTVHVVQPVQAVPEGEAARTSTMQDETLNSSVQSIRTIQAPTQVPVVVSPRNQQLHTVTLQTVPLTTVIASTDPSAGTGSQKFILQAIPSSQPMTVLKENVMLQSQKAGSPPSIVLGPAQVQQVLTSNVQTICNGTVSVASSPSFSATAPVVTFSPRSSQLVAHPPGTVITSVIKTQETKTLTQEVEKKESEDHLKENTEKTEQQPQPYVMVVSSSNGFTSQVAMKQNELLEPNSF
How it was run: as §1

[6] = target: T5, EHF (Homo sapiens, UniProt Q9NZC4 1-300)
T5 sequence: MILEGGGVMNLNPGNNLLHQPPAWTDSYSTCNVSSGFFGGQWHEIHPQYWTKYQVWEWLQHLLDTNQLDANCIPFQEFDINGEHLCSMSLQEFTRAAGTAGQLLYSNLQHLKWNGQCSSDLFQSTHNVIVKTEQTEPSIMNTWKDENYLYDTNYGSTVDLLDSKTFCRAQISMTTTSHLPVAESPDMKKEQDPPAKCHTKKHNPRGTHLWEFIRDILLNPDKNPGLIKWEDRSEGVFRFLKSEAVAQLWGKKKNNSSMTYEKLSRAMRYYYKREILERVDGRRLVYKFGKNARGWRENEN
How it was run: as §1

[7] = target: SPI1 (Homo sapiens, UniProt P17947 1-270)
How it was run: as §1

[8] = target: SPIB (Homo sapiens, UniProt Q01892 1-262)
SPIB, sequence (Q01892 whole entry): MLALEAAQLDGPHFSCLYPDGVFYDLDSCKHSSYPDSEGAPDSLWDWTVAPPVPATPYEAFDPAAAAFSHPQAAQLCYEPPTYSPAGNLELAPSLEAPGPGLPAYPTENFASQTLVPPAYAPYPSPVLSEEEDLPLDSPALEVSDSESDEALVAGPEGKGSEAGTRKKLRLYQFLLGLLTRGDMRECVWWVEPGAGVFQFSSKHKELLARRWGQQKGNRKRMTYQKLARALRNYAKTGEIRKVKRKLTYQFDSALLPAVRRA
How it was run: as §1

[9] = target: T6, ELK3 (Homo sapiens, UniProt P41970 1-407)
T6 sequence: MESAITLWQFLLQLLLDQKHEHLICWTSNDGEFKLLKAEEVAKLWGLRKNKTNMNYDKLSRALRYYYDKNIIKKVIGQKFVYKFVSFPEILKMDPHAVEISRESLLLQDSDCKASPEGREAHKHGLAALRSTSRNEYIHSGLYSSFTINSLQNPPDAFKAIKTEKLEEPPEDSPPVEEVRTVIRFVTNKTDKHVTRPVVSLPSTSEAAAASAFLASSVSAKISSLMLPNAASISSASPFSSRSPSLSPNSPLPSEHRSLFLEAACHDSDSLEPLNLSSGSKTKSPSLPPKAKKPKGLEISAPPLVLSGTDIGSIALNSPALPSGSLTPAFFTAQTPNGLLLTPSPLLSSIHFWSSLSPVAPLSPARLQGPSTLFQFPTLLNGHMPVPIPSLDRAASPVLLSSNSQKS
How it was run: as §1

Sequence	binding signal [1]	binding signal [2]	binding signal [3]	binding signal [4]	binding signal [5]	binding signal [6]	binding signal [7]	binding signal [8]	binding signal [9]
AACTAC	1.42 fold enrichment (6-mer frequency, TF over GST control)	1.42 fold enrichment (6-mer frequency, TF over GST control)	1.49 fold enrichment (6-mer frequency, TF over GST control)	1.5 fold enrichment (6-mer frequency, TF over GST control)	1.45 fold enrichment (6-mer frequency, TF over GST control)	1.43 fold enrichment (6-mer frequency, TF over GST control)	1.47 fold enrichment (6-mer frequency, TF over GST control)	1.47 fold enrichment (6-mer frequency, TF over GST control)	1.48 fold enrichment (6-mer frequency, TF over GST control)
ACGTTT	1.21 fold enrichment (6-mer frequency, TF over GST control)	1.18 fold enrichment (6-mer frequency, TF over GST control)	1.18 fold enrichment (6-mer frequency, TF over GST control)	1.27 fold enrichment (6-mer frequency, TF over GST control)	1.17 fold enrichment (6-mer frequency, TF over GST control)	1.16 fold enrichment (6-mer frequency, TF over GST control)	1.12 fold enrichment (6-mer frequency, TF over GST control)	1.35 fold enrichment (6-mer frequency, TF over GST control)	1.2 fold enrichment (6-mer frequency, TF over GST control)
CTAGAT	1.13 fold enrichment (6-mer frequency, TF over GST control)	1.18 fold enrichment (6-mer frequency, TF over GST control)	1.23 fold enrichment (6-mer frequency, TF over GST control)	1.12 fold enrichment (6-mer frequency, TF over GST control)	1.15 fold enrichment (6-mer frequency, TF over GST control)	1.17 fold enrichment (6-mer frequency, TF over GST control)	1.2 fold enrichment (6-mer frequency, TF over GST control)	1.17 fold enrichment (6-mer frequency, TF over GST control)	1.16 fold enrichment (6-mer frequency, TF over GST control)
TTTCGA	1.36 fold enrichment (6-mer frequency, TF over GST control)	1.45 fold enrichment (6-mer frequency, TF over GST control)	1.51 fold enrichment (6-mer frequency, TF over GST control)	1.37 fold enrichment (6-mer frequency, TF over GST control)	1.56 fold enrichment (6-mer frequency, TF over GST control)	1.49 fold enrichment (6-mer frequency, TF over GST control)	1.35 fold enrichment (6-mer frequency, TF over GST control)	1.48 fold enrichment (6-mer frequency, TF over GST control)	1.52 fold enrichment (6-mer frequency, TF over GST control)
ATTCAT	1.28 fold enrichment (6-mer frequency, TF over GST control)	1.12 fold enrichment (6-mer frequency, TF over GST control)	1.14 fold enrichment (6-mer frequency, TF over GST control)	1.16 fold enrichment (6-mer frequency, TF over GST control)	1.16 fold enrichment (6-mer frequency, TF over GST control)	1.12 fold enrichment (6-mer frequency, TF over GST control)	1.15 fold enrichment (6-mer frequency, TF over GST control)	1.21 fold enrichment (6-mer frequency, TF over GST control)	1.19 fold enrichment (6-mer frequency, TF over GST control)
CCGCAT	1.61 fold enrichment (6-mer frequency, TF over GST control)	1.59 fold enrichment (6-mer frequency, TF over GST control)	1.54 fold enrichment (6-mer frequency, TF over GST control)	1.52 fold enrichment (6-mer frequency, TF over GST control)	1.58 fold enrichment (6-mer frequency, TF over GST control)	1.61 fold enrichment (6-mer frequency, TF over GST control)	1.99 fold enrichment (6-mer frequency, TF over GST control)	1.55 fold enrichment (6-mer frequency, TF over GST control)	1.6 fold enrichment (6-mer frequency, TF over GST control)
GTCCTA	1.15 fold enrichment (6-mer frequency, TF over GST control)	1.19 fold enrichment (6-mer frequency, TF over GST control)	1.22 fold enrichment (6-mer frequency, TF over GST control)	1.14 fold enrichment (6-mer frequency, TF over GST control)	1.12 fold enrichment (6-mer frequency, TF over GST control)	1.16 fold enrichment (6-mer frequency, TF over GST control)	1.16 fold enrichment (6-mer frequency, TF over GST control)	1.18 fold enrichment (6-mer frequency, TF over GST control)	1.12 fold enrichment (6-mer frequency, TF over GST control)
GGGCCT	1.26 fold enrichment (6-mer frequency, TF over GST control)	1.29 fold enrichment (6-mer frequency, TF over GST control)	1.3 fold enrichment (6-mer frequency, TF over GST control)	1.16 fold enrichment (6-mer frequency, TF over GST control)	1.27 fold enrichment (6-mer frequency, TF over GST control)	1.27 fold enrichment (6-mer frequency, TF over GST control)	1.15 fold enrichment (6-mer frequency, TF over GST control)	1.23 fold enrichment (6-mer frequency, TF over GST control)	1.32 fold enrichment (6-mer frequency, TF over GST control)
CCCAAT	1.23 fold enrichment (6-mer frequency, TF over GST control)	1.29 fold enrichment (6-mer frequency, TF over GST control)	1.35 fold enrichment (6-mer frequency, TF over GST control)	1.24 fold enrichment (6-mer frequency, TF over GST control)	1.29 fold enrichment (6-mer frequency, TF over GST control)	1.22 fold enrichment (6-mer frequency, TF over GST control)	1.28 fold enrichment (6-mer frequency, TF over GST control)	1.21 fold enrichment (6-mer frequency, TF over GST control)	1.22 fold enrichment (6-mer frequency, TF over GST control)
CTCCCA	1.47 fold enrichment (6-mer frequency, TF over GST control)	1.33 fold enrichment (6-mer frequency, TF over GST control)	1.45 fold enrichment (6-mer frequency, TF over GST control)	1.38 fold enrichment (6-mer frequency, TF over GST control)	1.41 fold enrichment (6-mer frequency, TF over GST control)	1.39 fold enrichment (6-mer frequency, TF over GST control)	1.43 fold enrichment (6-mer frequency, TF over GST control)	1.36 fold enrichment (6-mer frequency, TF over GST control)	1.34 fold enrichment (6-mer frequency, TF over GST control)
CTCTCA	1.49 fold enrichment (6-mer frequency, TF over GST control)	1.47 fold enrichment (6-mer frequency, TF over GST control)	1.52 fold enrichment (6-mer frequency, TF over GST control)	1.36 fold enrichment (6-mer frequency, TF over GST control)	1.38 fold enrichment (6-mer frequency, TF over GST control)	1.36 fold enrichment (6-mer frequency, TF over GST control)	1.38 fold enrichment (6-mer frequency, TF over GST control)	1.44 fold enrichment (6-mer frequency, TF over GST control)	1.57 fold enrichment (6-mer frequency, TF over GST control)
TTTGCA	1.27 fold enrichment (6-mer frequency, TF over GST control)	1.33 fold enrichment (6-mer frequency, TF over GST control)	1.34 fold enrichment (6-mer frequency, TF over GST control)	1.29 fold enrichment (6-mer frequency, TF over GST control)	1.32 fold enrichment (6-mer frequency, TF over GST control)	1.19 fold enrichment (6-mer frequency, TF over GST control)	1.22 fold enrichment (6-mer frequency, TF over GST control)	1.29 fold enrichment (6-mer frequency, TF over GST control)	1.32 fold enrichment (6-mer frequency, TF over GST control)
TACCCG	1.42 fold enrichment (6-mer frequency, TF over GST control)	1.35 fold enrichment (6-mer frequency, TF over GST control)	1.51 fold enrichment (6-mer frequency, TF over GST control)	1.57 fold enrichment (6-mer frequency, TF over GST control)	1.52 fold enrichment (6-mer frequency, TF over GST control)	1.58 fold enrichment (6-mer frequency, TF over GST control)	1.42 fold enrichment (6-mer frequency, TF over GST control)	1.52 fold enrichment (6-mer frequency, TF over GST control)	1.37 fold enrichment (6-mer frequency, TF over GST control)
